Test results published in ChEMBL document CHEMBL3988442, “University of Dundee, Small-Polar-MMV Screening Library” (2021).
For some of these results: Results with a measured potency or affinity are listed apart.

Key:
Design in all cases: scale not given: direction of the effect not stated beside the values
[1] = target: Protein translocase subunit SecA (Escherichia coli (strain K12)) (UniProt P10408); assay: Assay to Identify E. coli SecA ATPase Inhibitors; assay type: functional; settings: 30 µM
[2] = target: T1, Ubiquitin-activating enzyme e1, putative (Leishmania donovani (strain BPK282A1)) (UniProt E9BSI1); assay: Leishmania donovani Ubiquitin Activating Enzyme (LdE1); assay type: functional; settings: 30 µM
T1 sequence (whole entry): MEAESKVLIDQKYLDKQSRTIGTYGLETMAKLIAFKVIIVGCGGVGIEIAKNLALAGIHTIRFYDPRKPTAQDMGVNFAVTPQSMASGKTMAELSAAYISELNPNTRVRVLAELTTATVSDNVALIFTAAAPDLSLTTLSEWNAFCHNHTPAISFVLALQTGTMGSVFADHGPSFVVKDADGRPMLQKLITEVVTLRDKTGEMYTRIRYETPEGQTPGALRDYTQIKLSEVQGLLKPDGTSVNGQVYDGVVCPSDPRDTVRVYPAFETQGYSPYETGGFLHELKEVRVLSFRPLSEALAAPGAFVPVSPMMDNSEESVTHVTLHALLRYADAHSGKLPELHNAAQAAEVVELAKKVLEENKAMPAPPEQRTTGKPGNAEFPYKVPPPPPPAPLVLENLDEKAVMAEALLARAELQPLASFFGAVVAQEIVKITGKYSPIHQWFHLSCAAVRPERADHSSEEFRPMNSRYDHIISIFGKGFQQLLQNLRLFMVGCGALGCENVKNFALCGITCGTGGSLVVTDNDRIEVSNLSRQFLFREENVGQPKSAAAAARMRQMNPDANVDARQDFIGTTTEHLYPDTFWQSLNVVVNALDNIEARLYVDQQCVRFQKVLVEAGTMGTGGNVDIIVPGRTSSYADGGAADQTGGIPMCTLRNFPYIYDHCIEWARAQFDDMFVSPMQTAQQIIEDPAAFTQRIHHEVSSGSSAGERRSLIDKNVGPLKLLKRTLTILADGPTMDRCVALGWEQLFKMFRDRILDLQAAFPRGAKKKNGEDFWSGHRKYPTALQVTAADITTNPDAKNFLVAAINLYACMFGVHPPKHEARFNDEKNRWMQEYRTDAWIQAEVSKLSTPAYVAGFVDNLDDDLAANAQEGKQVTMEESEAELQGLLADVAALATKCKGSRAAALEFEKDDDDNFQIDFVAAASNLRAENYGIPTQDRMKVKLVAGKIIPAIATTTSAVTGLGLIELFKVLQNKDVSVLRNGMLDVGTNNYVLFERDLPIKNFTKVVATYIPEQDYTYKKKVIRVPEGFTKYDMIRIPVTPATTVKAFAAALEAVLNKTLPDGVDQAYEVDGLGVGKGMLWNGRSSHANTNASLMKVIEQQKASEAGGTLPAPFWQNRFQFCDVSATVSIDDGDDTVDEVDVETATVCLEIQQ

[3] = target: AMP-activated protein kinase, AMPK (Homo sapiens) (UniProt P54646+O43741+P54619+Q9UGJ0+Q9Y478+Q13131+Q9UGI9); assay: AMP-dependent Kinase enzyme assay. An in vitro enzyme assay that detects ADP turnover that is directly proportional to AMPK activity. This uses naive AMPK that is activated during the assay with MK-8722; assay type: functional; settings: 30 µM
[4] = target: Sialic acid-binding Ig-like lectin 9 (Homo sapiens) (UniProt Q9Y336); assay: Hs-Siglec9 ALPHAscreen SOP 20170721; settings: 10 µM
[5] = system: Trypanosoma cruzi; assay: Trypanosoma cruzi phosphomannomutase and mannose-1-phosphate guanylyltransferase assay; assay type: functional; settings: 10 µM
[6] = target: T2, Arginase-2, mitochondrial (Homo sapiens) (UniProt P78540); assay: in vitro enzyme assay to detect the production of urea directly proportional to the activity of Arginase II; assay type: functional; settings: 33.3 µM; also: in the data most compounds retested in dose-response had high values
T2 sequence (whole entry): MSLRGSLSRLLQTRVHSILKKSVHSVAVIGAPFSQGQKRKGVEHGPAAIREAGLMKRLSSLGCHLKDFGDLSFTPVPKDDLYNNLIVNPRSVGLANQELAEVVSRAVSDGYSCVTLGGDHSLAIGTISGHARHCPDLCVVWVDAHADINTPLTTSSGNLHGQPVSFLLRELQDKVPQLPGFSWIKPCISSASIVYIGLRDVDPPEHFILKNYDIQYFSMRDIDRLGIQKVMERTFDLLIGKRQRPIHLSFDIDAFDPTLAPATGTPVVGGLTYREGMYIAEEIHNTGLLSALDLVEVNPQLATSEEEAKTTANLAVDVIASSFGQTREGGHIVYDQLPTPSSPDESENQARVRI

[7] = target: T3, Proteasome subunit beta (Trypanosoma cruzi) (UniProt O96673); assay: Trypanosoma cruzi proteasome chymotrypsin-like activity (TcProtChymo) assay.; also: in the data most compounds retested in dose-response had high values; assay type: functional; settings: 9.37 µM
T3 sequence (whole entry): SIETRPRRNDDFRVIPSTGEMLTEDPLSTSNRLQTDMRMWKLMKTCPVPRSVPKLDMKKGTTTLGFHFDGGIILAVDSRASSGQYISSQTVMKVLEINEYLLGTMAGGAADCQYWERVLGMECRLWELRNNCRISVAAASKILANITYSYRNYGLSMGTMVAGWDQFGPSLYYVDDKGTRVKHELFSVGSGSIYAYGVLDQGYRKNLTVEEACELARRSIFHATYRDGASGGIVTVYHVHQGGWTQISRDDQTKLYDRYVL

[8] = species on record: Homo sapiens; assay: To identify inhibition of the IFN signalling (Jak-Stat) pathway via expression of an eGFP reporter gene under the control of an IFN-stimulated response element (ISRE) containing MxA promoter.; assay type: functional; settings: 30 µM
[9] = target: T4, Tyrosyl-tRNA synthetase, putative (Trypanosoma cruzi (strain CL Brener)) (UniProt Q4DSP6); assay: Trypanosoma cruzi tyrosyl tRNA synthetase (TcYRS) _High Tyrosine SOP; assay type: functional; settings: 30 µM; also: in the data most compounds retested in dose-response had high values
T4 sequence (whole entry): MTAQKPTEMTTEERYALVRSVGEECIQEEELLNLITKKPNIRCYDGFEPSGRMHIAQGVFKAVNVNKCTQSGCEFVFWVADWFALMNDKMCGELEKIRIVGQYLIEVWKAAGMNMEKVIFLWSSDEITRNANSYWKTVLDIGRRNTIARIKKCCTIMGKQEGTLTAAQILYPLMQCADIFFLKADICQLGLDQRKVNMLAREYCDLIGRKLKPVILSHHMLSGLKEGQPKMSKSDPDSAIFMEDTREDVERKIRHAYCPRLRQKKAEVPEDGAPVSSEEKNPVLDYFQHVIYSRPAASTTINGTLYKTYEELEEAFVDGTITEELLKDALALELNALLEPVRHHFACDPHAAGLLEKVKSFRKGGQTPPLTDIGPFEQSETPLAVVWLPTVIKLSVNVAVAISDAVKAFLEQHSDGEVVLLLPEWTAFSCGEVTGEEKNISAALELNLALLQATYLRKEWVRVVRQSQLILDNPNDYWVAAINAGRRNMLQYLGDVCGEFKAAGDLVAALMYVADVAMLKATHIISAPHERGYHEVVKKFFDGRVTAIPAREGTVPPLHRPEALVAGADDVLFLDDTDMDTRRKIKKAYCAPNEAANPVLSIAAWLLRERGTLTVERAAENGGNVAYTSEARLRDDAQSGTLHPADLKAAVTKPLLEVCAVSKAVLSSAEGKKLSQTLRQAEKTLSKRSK

[10] = target: T4, Tyrosyl-tRNA synthetase, putative (Trypanosoma cruzi (strain CL Brener)); assay: Trypanosoma cruzi tyrosyl tRNA synthetase (TcYRS) SOP; assay type: functional; settings: 30 µM
[11] = target: Chromo domain-containing protein 1 (Saccharomyces cerevisiae (strain ATCC 204508 / S288c) (Baker's yeast)) (UniProt P32657); assay: ScCHD-1 Enzyme Inhibition Assay; assay type: functional; settings: 30 µM; also: in the data most compounds retested in dose-response had high values
Chain of Chromo domain-containing protein 1 (Saccharomyces cerevisiae (strain ATCC 204508 / S288c) (Baker's yeast)) (P32657 whole entry, the tested form may be a part): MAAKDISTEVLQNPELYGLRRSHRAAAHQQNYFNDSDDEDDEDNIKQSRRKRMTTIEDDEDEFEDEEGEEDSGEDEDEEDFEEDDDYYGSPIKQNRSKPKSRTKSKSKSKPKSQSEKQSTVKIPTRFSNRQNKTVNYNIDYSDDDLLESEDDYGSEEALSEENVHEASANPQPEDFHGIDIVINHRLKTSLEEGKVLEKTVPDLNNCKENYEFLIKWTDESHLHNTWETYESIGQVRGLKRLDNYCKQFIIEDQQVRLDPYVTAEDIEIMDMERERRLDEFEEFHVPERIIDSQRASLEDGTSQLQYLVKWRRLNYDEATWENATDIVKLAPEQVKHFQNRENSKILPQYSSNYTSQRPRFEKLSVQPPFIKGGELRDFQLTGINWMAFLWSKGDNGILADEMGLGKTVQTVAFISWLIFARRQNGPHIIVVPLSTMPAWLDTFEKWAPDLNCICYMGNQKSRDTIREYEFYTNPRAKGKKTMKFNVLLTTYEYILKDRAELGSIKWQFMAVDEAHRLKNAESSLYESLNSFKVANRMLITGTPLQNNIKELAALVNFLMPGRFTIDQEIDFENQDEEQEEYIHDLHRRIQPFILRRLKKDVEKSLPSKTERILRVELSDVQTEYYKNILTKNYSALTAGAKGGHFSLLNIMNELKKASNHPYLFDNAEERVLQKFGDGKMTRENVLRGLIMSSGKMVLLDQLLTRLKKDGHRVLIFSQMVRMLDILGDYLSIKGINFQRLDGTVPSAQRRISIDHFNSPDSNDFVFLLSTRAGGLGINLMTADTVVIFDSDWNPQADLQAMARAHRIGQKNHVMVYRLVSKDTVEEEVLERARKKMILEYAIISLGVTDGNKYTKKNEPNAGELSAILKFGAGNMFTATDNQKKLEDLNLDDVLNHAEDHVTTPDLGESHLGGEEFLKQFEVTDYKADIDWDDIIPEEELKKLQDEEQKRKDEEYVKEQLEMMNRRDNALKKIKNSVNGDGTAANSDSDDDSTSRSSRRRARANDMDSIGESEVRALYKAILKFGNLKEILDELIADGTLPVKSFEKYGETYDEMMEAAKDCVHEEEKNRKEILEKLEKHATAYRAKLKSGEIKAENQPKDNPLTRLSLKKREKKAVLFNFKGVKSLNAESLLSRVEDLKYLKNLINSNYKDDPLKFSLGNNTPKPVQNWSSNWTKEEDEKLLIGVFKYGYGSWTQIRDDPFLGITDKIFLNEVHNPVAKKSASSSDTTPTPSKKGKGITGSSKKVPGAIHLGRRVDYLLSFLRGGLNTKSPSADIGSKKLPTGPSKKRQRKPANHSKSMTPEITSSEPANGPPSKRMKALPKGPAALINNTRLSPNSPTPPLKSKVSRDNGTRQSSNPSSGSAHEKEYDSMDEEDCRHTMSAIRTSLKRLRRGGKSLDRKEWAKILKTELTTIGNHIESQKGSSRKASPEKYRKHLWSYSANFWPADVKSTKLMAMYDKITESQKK

Chain of Protein translocase subunit SecA (Escherichia coli (strain K12)) (P10408 whole entry): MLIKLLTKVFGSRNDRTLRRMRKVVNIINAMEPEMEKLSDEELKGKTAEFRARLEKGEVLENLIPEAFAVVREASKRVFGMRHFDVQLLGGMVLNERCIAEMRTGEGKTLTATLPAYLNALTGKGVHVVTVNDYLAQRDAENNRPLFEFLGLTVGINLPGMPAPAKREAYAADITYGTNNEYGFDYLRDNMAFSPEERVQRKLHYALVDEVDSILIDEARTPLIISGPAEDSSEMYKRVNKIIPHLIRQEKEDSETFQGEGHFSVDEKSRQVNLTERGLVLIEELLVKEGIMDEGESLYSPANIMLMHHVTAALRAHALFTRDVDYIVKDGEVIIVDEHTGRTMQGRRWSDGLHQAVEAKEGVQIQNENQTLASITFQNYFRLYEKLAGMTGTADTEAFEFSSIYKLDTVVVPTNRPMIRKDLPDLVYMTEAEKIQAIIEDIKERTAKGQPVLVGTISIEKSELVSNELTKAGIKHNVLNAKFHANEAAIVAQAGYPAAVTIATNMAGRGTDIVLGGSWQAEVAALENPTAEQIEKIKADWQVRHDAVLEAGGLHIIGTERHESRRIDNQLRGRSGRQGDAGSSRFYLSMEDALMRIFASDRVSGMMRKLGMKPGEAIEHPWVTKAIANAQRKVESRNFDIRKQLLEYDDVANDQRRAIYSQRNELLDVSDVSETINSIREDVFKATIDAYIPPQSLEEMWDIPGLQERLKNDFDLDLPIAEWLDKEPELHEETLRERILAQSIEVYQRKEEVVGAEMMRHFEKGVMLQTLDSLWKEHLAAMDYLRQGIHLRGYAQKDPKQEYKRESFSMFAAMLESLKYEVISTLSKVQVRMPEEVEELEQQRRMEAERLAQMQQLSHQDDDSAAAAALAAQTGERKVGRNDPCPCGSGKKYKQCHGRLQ
Chain of Sialic acid-binding Ig-like lectin 9 (Homo sapiens) (Q9Y336 whole entry): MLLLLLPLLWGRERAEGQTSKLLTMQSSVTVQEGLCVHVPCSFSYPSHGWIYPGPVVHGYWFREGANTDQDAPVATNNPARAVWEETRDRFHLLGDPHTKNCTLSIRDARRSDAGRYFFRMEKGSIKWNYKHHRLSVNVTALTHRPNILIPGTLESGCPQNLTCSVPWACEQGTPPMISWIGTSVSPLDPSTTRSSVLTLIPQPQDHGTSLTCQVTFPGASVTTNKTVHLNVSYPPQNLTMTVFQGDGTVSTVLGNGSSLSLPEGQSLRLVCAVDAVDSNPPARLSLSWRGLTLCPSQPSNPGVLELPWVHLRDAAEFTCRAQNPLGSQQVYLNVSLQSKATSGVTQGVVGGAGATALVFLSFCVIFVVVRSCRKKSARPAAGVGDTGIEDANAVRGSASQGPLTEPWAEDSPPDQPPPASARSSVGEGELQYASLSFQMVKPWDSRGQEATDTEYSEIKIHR

| SMILES | Percent Effect [1] [%] | Percent Effect [2] [%] | Percent Effect [3] [%] | Percent Effect [4] [%] | Percent Effect [5] [%] | Percent Effect [6] [%] | Percent Effect [7] [%] | Percent Effect [8] [%] | Percent Effect [9] [%] | Percent Effect [10] [%] | Percent Effect [11] [%] |
| --- | --- | --- | --- | --- | --- | --- | --- | --- | --- | --- | --- |
| CC(C)OCc1ncn2c1CN(Cc1ccc(F)cc1)CCC2 | -4.79 | 8.11 | 2.07 | 2.94 | -4.79 | -6.05 | 22 | -10.1 | 3.24 | 12.8 | -0.808 |
| CCC1(CC)Cc2ccccc2-c2nc(NCCO)[nH]c(=O)c21 | -5.77 | 10.5 | 29.9 | 1.17 | -2.63 | 3.55 | 26.4 | 29.8 | 5.32 | 10.4 | -13.3 |
| Cn1cc(C(=O)Nc2ccc3c(c2)CN(C(=O)c2ccco2)CC3)nn1 | -2.6 | 7.79 | 7.19 | 9.07 | 3.65 | -5.81 | 7.66 | 0.998 | 4.23 | 11.5 | -7.06 |
| N#Cc1ccc(N2CCCN(C(=O)CC3CCCO3)CC2)cc1 (stereo not drawn) | -4.45 | 5.41 | 7.34 | 18.8 | 5.19 | -5.61 | -2.34 | 10.8 | 0.493 | 16.1 | -12.8 |
| CNC(=O)CCc1cc(C)nc(C2CCCN2)c1 (stereo not drawn) | -6.62 | 14.9 | 6.02 | 1.63 | 2.17 | -3.02 | 6.08 | -9.75 | 2.15 | 11.7 | -23.7 |
| CNC(=O)Cc1ccc(NC(=O)NC(C)C(C)C)cc1 (stereo not drawn) | -2.02 | 10.5 | 3.68 | 1.41 | 1.66 | 0 | 8.53 | -8.18 | 4.25 | 15.6 | -3.23 |
| Cn1ccc(C(=O)N2CCCC(n3cncn3)C2)cc1=O (stereo not drawn) | -7.5 | 10.4 | -3.42 | 0.542 | 5.97 | -6.11 | 11.9 | -3.24 | 3.81 | 9.41 | -18.8 |
| CC(Cn1cccn1)NC(=O)NCCc1ccc(Cl)s1 (stereo not drawn) | -0.239 | 22.8 | 0.135 | -8.1 | -0.283 | 1.52 | 9.75 | 5.52 | 3.45 | 16.5 | -2.95 |
